Compound activity deposited in PubChem by National Center for Advancing Translational Sciences (NCATS).
p53ts 39C tox = kills p53ts cells at the nonpermissive temperature; H1299-p53A138V viability at 39C, ATP luminescence, 24 h; Potency, µM (highest dose often 46.1 µM), most hits filed as cytotoxic; 1.5% of 130,000 active; note: nearly all actives have a fitted effect of over 55% in size
Imprint erasure = inducers of genomic imprint erasure in mouse ES cells; AID 1948; Potency, µM (titrated, usually from 60.7 µM), usual class: activators; 0.02% of 110,000 active; mouse ES Peg3-LacZ reporter, beta-gal luminescence, 40 h
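Each well holds 300 Peg3LacZ-Neo (maternal) female ES cells incubated 40 h at 37C, 5% CO2. LacZ is measured by BetaGlo luminescence, with AC50 and maximum efficacy derived from dose-response curves.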
IkB sig inh = inhibitors of IkB signaling in ABC-DLBCL cells; AID 445; Potency, µM (doses to about 57.1 µM); ABC-DLBCL IkBa-CBG/CBR dual luciferase ratio, 4 h; response scale: scaled: untreated 0%, proteasome inhibitor 100%; 0.04% of 110,000 active; active = well fitted curve in the direction sought with a large enough effect in the signal ratio, not every such curve was filed as active; inconclusive = small, poorly fitted or top-dose-only effect, or a change in a side signal; the % refers to the signal ratio;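 note: the direction sought is a rising ratio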
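Curves were fitted separately to fusion (green), unfused (red) and ratio luminescence, then classed by r2, magnitude and activity. Cells: OCI-Ly3, 4 h compound plus doxycycline at 37C; 10 uM MG-132 defined full response.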
p53ts 32C tox = cytotoxicity in p53ts cells at permissive temperature. H1299-p53A138V at 32C, ATP luminescence viability, 24 h. Potency, µM (titrated, usually from 46.1 µM), hits mostly cytotoxic. 0.93% of 130,000 active. AID 924; note: nearly all actives have a fitted effect of over 55% in size
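ATP-content luminescence (ATPlite) read-out after 24 h compound exposure at 32C in H1299-p53A138V cells (600/well). Tested up to 46 uM. Normalized to DMSO (0%) and 100 uM tamoxifen (100% killing); Hill-fit AC50.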
Hits are given with their value; n = inactive; u = inconclusive; x = not tested or not shown; ! = not confirmed by another sample; [ ] = dose if it differs, or a comment. A selection: hits, their analogues and other compounds. The true share with any hit is near 1.8%. Unless noted, calls come from the whole dose curve; as a rule, active = well fitted curve in the direction sought with a large enough effect; inconclusive = small, poorly fitted or top-dose-only effect, or another doubt; inactive = no such curve, though single readings can be large; an effect the other way counts as inactive or inconclusive.

SMILES | p53ts 39C tox | Imprint erasure | IkB sig inh | p53ts 32C tox
CCOC(=O)COc1ccc(C(=O)c2ccccc2)c(O)c1 | n | n | n | n
Cc1cc(N2CCN(C)CC2)nc2ccc(NC(=O)Nc3cccc(Cl)c3)cc12 | 25µM | n[10.9 µM] | n | u
COc1ccc(C(=O)C(CN2CCOCC2)c2ccccc2)cc1F (stereo not given) | 20µM | n | u | u
COc1ccc(/C=C/C(=O)Nc2ccccc2C(=O)O)cc1OC | 13µM | n | x | u
N#Cc1c(-n2ncnc2-c2ccc(F)cc2)sc2c1CCCCC2 | 13µM | n[10.9 µM] | u | 13µM
COc1ccc(OC)c(NC2=C(c3ccccc3)C(=O)c3ccccc32)c1 | n | n[10.9 µM] | u | n
CSC(=[SH+])N=N/C(=C1/C=CC=CN1)c1ccccn1.[Cu][Br] | x | n[10.9 µM] | x | x
COc1ccc(C)cc1NC(=O)c1c2c(nc3ccccc13)C(=O)N(C1CCCCC1)C2 | 10µM | n[10.9 µM] | u | n
Cc1ccc(-n2ncc3c(NCCO)ncnc32)cc1Cl | 16µM | n[10.9 µM] | u | n
CN(c1ccc(Cl)cc1)S(=O)(=O)c1nnc(NC(=O)C2CCCCC2)s1 | n | n[10.9 µM] | u | n
COc1ccc(CCNC(=O)CCCn2c(=O)c3ccccc3n(CC(=O)Nc3cc(Cl)ccc3C)c2=O)cc1OC | 12.6µM | n[10.9 µM] | n | u
Cc1ccc2c(c1)c(=O)c(C(=O)c1ccncc1)cn2CC(=O)Nc1ccc(C(C)C)cc1 | n | n[10.9 µM] | u | n
Cc1cccc(CNC(=O)c2ccc(C)c(-n3c(C)nc4cccnc43)c2)c1 | n | n[10.9 µM] | u | n
CCOc1ccc(C(=O)Nc2ccc3oc(-c4cccc5ccccc45)nc3c2)cc1 | 10µM | n[10.9 µM] | n | n
CCCc1nc2ccccc2c(=O)n1/N=C/c1ccc(O)cc1O | n | n | n | n
CCCCC#CC1C=CC(Oc2cc(OC)c(OC)c(OC)c2)C(COC(=O)OCC)O1 (stereo not given) | n[9.22 µM] | x | x | n[9.22 µM]
CC(C)c1ccc(C2N=C(N)Nc3nc4ccccc4n32)cc1 (stereo not given) | 10µM | n[10.9 µM] | u | n
O=C(NCC12CC3CC(CC(C3)C1)C2)c1cc2n(n1)C(C(F)(F)F)CC(c1ccco1)N2 (stereo not given) | 20µM | n | n | n
O=C(NCc1cccnc1)C1CCN(Cc2cc3ccccc3n2Cc2cccc(Cl)c2)CC1 | 13µM | n[10.9 µM] | u | n
Cc1ccc(NC(=O)CSc2nnc3[nH]c(=O)cc(-c4ccccc4)n23)cc1Cl | 1.58µM | n[10.9 µM] | u | u
Nc1ccc(S(=O)(=O)NCc2nccs2)cc1 | n[9.22 µM] | n[10.9 µM] | n[11.4 µM] | n[9.22 µM]
Cc1ccc(-c2cc(C(=O)N3CCN(c4ccccc4)CC3)c3ccccc3n2)cc1C | 10µM | n[10.9 µM] | n | 12.6µM
CCCCOC(=O)c1ccc(Nc2nc3ccc(C(=O)c4ccccc4)cc3n3cnnc23)cc1 | n | n[10.9 µM] | n | n
COc1ccccc1CN1CC2(CCN(C(=O)c3cnccn3)CC2)C1 | n | x | n[11.4 µM] | n
CCN(CC)c1ccc(NC(=O)c2ccc(Br)o2)cc1 | u | n | n | 12.6µM
SMILES | p53ts 39C tox | Imprint erasure | IkB sig inh | p53ts 32C tox
CCN(c1ccc(C)cc1)S(=O)(=O)c1nnc(NC(=O)c2cccs2)s1 | n | n[10.9 µM] | u | n
COc1ccc(-c2nnc(SC(C)C(=O)Nc3ccc4c(c3)OCCO4)o2)cc1 (stereo not given) | 13µM | n | n | 16µM
COC(=O)c1ccc(Cl)cc1NC(=O)N1CC=C(c2c[nH]c3ccccc23)CC1 | n | n[10.9 µM] | n | n
CC(=O)c1cccc(NC(=O)c2cnn(-c3cccc(C)c3)c2-n2cccc2)c1 | n | n[10.9 µM] | u | n
CCC(Sc1nncn2c1cc1oc(C)cc12)C(=O)Nc1ccc(F)cc1 (stereo not given) | 20µM | n[10.9 µM] | u | n
CC(C)Oc1ccc(CNC(=O)c2cccc(NC(=O)c3nsc4ccccc34)c2)cc1 | n | n[10.9 µM] | n | n
COc1cc(-c2ccc(N=C=O)c(OC)c2)ccc1N=C=O | n | n | n | n[1.84 µM]
CCCCS(=O)(=O)c1oc(-c2ccc(F)cc2)nc1S(=O)(=O)c1ccccc1 | 2µM | n[10.9 µM] | u | 10µM
COc1ccccc1N1CCN(Cc2cc(COC(C)C)c3cccnc3c2O)CC1 | 2.51µM | n[10.9 µM] | u | u
COc1ccc(C)cc1NC(=O)C(Cc1ccccc1)NS(=O)(=O)c1ccc(Br)s1 (stereo not given) | 12.6µM | n[10.9 µM] | n | u
CCc1ccc(NC(=O)CSc2nc3n[nH]c(C)c3c(=N)n2-c2ccc(C)cc2)cc1 | 20µM | n[10.9 µM] | n | u
CCOC(=O)N/N=C1/C[C@@H](O)[C@@H](O)[C@@H]2[C@@H]3C(=O)N(Cc4ccc5c(c4)OCO5)C(=O)[C@H]3CC[C@H]12 | n[9.22 µM] | x | x | n[9.22 µM]
Fc1cccc(CSc2nc3ccncc3[nH]2)c1 | 10µM | n | n | 5µM
CCOCCCNCC(O)c1ccccc1 (stereo not given) | n | x | x | x
CCc1ccc(-n2c(SCc3ccccc3Cl)nc3[nH]ncc3c2=O)cc1 | u | n[10.9 µM] | u | u
O=C(Nc1nnc(SCC(=O)N2CCCc3ccccc32)s1)c1ccccc1 | 8.91µM | x | x | x
Cc1cc2oc(C(=O)Nc3sc4c(c3C(=O)NCC3CCCO3)CCC4)cc(=O)c2cc1C (stereo not given) | n | n[10.9 µM] | n | n
CC(=O)NCCNc1nc(-c2ccc(N(C)C)cc2)nc2ccccc12 | 12.6µM | u | n[11.4 µM] | u
Cc1cc(NC(=O)c2ccc(Cl)cc2)no1 | 7.9µM | n | n | 7.9µM
COc1ccc(C(=O)Nc2ccc3c(c2)OCCO3)cc1 | 7.1µM | x | x | 6.3µM
Oc1c(CN2CCN(c3ccccn3)CC2)cc(Cl)c2cccnc12 | n | n | u | n
Cc1ccc(Cl)cc1-n1c(SCC(=O)NCc2ccccc2)nc2n[nH]c(C)c2c1=N | u | n[10.9 µM] | n | n
CC[C@H](CN(C)C)C(=O)c1ccco1 | n[9.22 µM] | n[10.9 µM] | n[11.4 µM] | n[9.22 µM]
CCOC(=O)c1cccc(NC(=O)c2cc3ccccn3n2)c1 | 12.6µM | n[10.9 µM] | u | 10µM
O=C(O)c1c[nH]c2cc(OCc3ccccc3)ccc2c1=O | n[9.22 µM] | n[10.9 µM] | u | n[9.22 µM]
SMILES | p53ts 39C tox | Imprint erasure | IkB sig inh | p53ts 32C tox
COc1ccc(S(=O)(=O)Nc2cccc(-c3ccc(N4CCC(C)CC4)nn3)c2)c(OC)c1 | 15.8µM | n[10.9 µM] | u | 10µM
CCc1ccccc1Nc1nn2c(=O)c3ccc(C(=O)NCc4ccccc4OC)cc3nc2s1 | n | n[10.9 µM] | u | n
O=C(c1ccc(OCCN2CCCCC2)cc1)c1c(-c2ccc(O)cc2)sc2cc(O)ccc12 | 25.1µM! | n | n | 20µM!
O=C(N/N=C\c1ccccc1O)c1ccccc1O | 2µM | n | u | 1.26µM
Cc1cccc(N2CCN(C3(c4ccccc4)C(=O)c4ccccc4C3=O)CC2)c1C | n | n[10.9 µM] | u | n
CCCCc1ccc(C(=O)Nc2ccc3nc(N4CCN(CC)CC4)cc(C)c3c2)cc1 | 7.9µM | n[10.9 µM] | u | n
COc1cc(NC(=O)c2cc3c(s2)-c2ccccc2OC3)cc(OC)c1OC | u | n[10.9 µM] | u | 12.6µM
CC(C)(C)c1ccc(S(=O)(=O)/C=C\C#N)cc1 | 20µM | n | u | 16µM
CC[C@@H]1OC(=O)[C@@H](C)[C@H](O[C@@H]2C[C@@](C)(OC)[C@@H](O)[C@H](C)O2)[C@H](C)[C@H](O[C@@H]2O[C@@H](C)C[C@@H](N(C)C)[C@H]2O)[C@@](C)(O)C[C@H](C)C(=O)[C@@H](C)[C@H](O)[C@@]1(C)O | x | x | n[11.4 µM] | x
Cc1ccc2scc(N3CCCC(C)C3)c(=O)c2c1 (stereo not given) | u | n[10.9 µM] | u | 13µM
